{"source": "PubChem BioAssay AID1671192", "about": "(National Center for Advancing Translational Sciences (NCATS), 2021)", "note": "Inconclusive results are not listed. A number with no mark means an inactive call. Calls come from the whole dose curve; as a rule, active = well fitted curve in the direction sought with a large enough effect; inconclusive = small, poorly fitted or top-dose-only effect, or another doubt; inactive = no such curve, though single readings can be large or run the other way.", "data": [{"target": "Polyunsaturated fatty acid lipoxygenase ALOX15 (Homo sapiens) (UniProt P16050)", "sequence (P16050 whole entry, looked up)": "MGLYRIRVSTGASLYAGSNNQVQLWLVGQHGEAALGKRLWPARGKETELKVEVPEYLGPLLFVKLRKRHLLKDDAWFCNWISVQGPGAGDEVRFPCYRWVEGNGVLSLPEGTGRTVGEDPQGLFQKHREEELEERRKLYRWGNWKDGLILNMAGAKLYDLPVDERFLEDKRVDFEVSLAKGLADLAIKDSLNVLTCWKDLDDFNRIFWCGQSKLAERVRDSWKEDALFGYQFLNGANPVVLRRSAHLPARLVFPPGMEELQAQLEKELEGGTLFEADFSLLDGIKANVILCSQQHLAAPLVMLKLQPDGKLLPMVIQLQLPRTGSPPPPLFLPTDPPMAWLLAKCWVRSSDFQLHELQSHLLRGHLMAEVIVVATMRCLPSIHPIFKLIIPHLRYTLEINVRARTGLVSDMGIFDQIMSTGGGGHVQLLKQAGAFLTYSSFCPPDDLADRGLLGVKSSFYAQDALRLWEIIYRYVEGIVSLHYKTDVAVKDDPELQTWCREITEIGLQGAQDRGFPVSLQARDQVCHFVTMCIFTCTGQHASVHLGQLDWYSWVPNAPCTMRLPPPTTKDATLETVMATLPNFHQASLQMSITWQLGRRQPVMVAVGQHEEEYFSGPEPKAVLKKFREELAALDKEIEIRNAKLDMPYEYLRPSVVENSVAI", "test": "Counterscreen qHTS for inhibitors of human arachidonate 12S-lipoxygenase (ALOX12): ALOX15 Assay; note: 0% is about no effect", "details": "purified ALOX15 enzyme activity; series mostly up to 110 µM; activity change, negative = inhibition: at the top concentration", "how_it_was_run": "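Xylenol orange–ferric complex formation, read as the 573 nm to 405 nm absorbance ratio, tracks product from 50 uM arachidonic acid turned over for 30 min at RT. Enzyme is 40 nM ALOX15, pH 7.5 HEPES buffer, compound-preincubated 15 min.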", "values": [{"smiles": "O=C(c1ccc(Cl)cc1)N1CC2(CCN(Cc3ccc(Cl)cc3)C2)Cc2ccccc21", "note": "(stereo not drawn)", "activity change, negative = inhibition": "-15.9%"}, {"smiles": "COc1cccc(N2C(=O)NC(=NC3CCCCC3)C23CCCN([S+](=O)([O-])c2cccs2)C3)c1", "note": "(stereo not drawn)", "activity change, negative = inhibition": "-28.6%"}, {"smiles": "O=C1NCc2ccccc2CC12CCCN2Cc1ccc(Cl)cc1", "note": "(stereo not drawn)", "activity change, negative = inhibition": "-6.9% [at 146 µM]"}, {"smiles": "CN1CC(=O)N(C2CCNC2)Cc2c(NCC3(O)CCCCC3)ncnc21", "note": "(stereo not drawn)", "activity change, negative = inhibition": "-12.9%"}, {"smiles": "COc1ccc(N2CC3CCC(C2)N3Cc2ccc(-c3cccnc3)cc2)cc1", "activity change, negative = inhibition": "-22%"}, {"smiles": "CC(=O)N1CCC(c2nnc3n2CCNC3)CC1", "activity change, negative = inhibition": "-21.6% [at 146 µM]"}, {"smiles": "CN(C)CCCC(=O)N1Cc2ccccc2CC2(CCCCN2Cc2ccccc2)C1", "note": "(stereo not drawn)", "activity change, negative = inhibition": "-19.7%"}, {"smiles": "CCOCCNc1ncnc2c1CN(C1CCCNC1)C(=O)CN2C", "note": "(stereo not drawn)", "activity change, negative = inhibition": "-28.1%"}, {"smiles": "CC(C)OCCCNC(=O)c1cc(C2CC2)nc2onc(C3CCCN3)c12", "note": "(stereo not drawn)", "activity change, negative = inhibition": "-5.04%"}, {"smiles": "O=C1NCc2ccccc2CC12CCCN2Cc1ccccc1Cl", "note": "(stereo not drawn)", "activity change, negative = inhibition": "4.31% [at 146 µM]"}, {"smiles": "CN1CC(=O)N(C2CCCNC2)Cc2c1ncnc2N1CCc2ccccc2C1", "note": "(stereo not drawn)", "activity change, negative = inhibition": "1.42%"}, {"smiles": "CCc1ccc(CN2CCCC23Cc2ccccc2CNC3=O)cc1", "note": "(stereo not drawn)", "activity change, negative = inhibition": "13.6% [at 146 µM]"}, {"smiles": "CC(=O)N1CCC2(CC1)CN(C(=O)Cc1csc(N)n1)Cc1ccccc1O2", "activity change, negative = inhibition": "-4.11%"}, {"smiles": "CN1CC(=O)N(C2CCC2)Cc2c(NC3CCNCC3)ncnc21", "activity change, negative = inhibition": "-16.5% [at 146 µM]"}, {"smiles": "COCCCNc1nc2c(S(=O)(=O)c3c(C)cc(C)cc3C)nnn2c2ccccc12", "activity change, negative = inhibition": "-27.7%"}, {"smiles": "O=Cc1cccc(N2CCN(C(=O)c3ccc4c(c3)OCO4)CC2=O)c1", "activity change, negative = inhibition": "-7.4% [at 146 µM]"}, {"smiles": "CN1CC(=O)N(C2CCNCC2)Cc2c1ncnc2N1CCCC1CO", "note": "(stereo not drawn)", "activity change, negative = inhibition": "-27.7%"}, {"smiles": "Cc1ccc(C(=O)N2CCc3nc(C4CC4)nc(-c4ccc(Cl)cc4)c3C2)cc1", "activity change, negative = inhibition": "-24.7%"}, {"smiles": "CC(=O)NCCC(=O)N1Cc2ccccc2CC2(CCCN(CC3CCNC3)C2)C1", "note": "(stereo not drawn)", "activity change, negative = inhibition": "3.5%"}, {"smiles": "O=C(NCc1ccncc1)c1cc(C2CC2)nc2c1c(C1CCCN1)nn2-c1ccccc1", "note": "(stereo not drawn)", "activity change, negative = inhibition": "5.49%"}, {"smiles": "CCC(=O)N1Cc2ccccc2CC2(CCCCN2CC2CCOCC2)C1", "note": "(stereo not drawn)", "activity change, negative = inhibition": "15.2%"}, {"smiles": "CCC(=O)N1Cc2ccccc2CC2(CCCN(CC3CCNC3)C2)C1", "note": "(stereo not drawn)", "activity change, negative = inhibition": "-19.7% [at 146 µM]"}, {"smiles": "COc1ccc(CNc2ncnc3c2CN(C2CCNCC2)C(=O)CN3C)cc1", "activity change, negative = inhibition": "-36.3%"}, {"smiles": "O=C(O)c1cccc(-c2ccc(OC(F)(F)F)cc2)c1", "activity change, negative = inhibition": "0.598% [at 146 µM]"}, {"smiles": "O=[S+]([O-])(c1ccccc1)N1CC(Oc2ccc3c(c2)OCO3)C1", "activity change, negative = inhibition": "-9.22% [at 146 µM]"}, {"smiles": "O=C(NC1CC1)c1cc(C2CC2)nc2onc(C3CCNCC3)c12", "activity change, negative = inhibition": "-21.6% [at 146 µM]"}, {"smiles": "CN1CC(=O)N(C2CCNCC2)Cc2c(NCCOc3ccccc3)ncnc21", "activity change, negative = inhibition": "-4.67%"}, {"smiles": "COc1ccc(CN2CCCC23Cc2ccccc2CNC3=O)c(O)c1", "note": "(stereo not drawn)", "activity change, negative = inhibition": "-18.1% [at 146 µM]"}, {"smiles": "O=C(c1ccc2c(c1)OCO2)N1CCC2(CC1)C(=O)Nc1ccccc12", "activity change, negative = inhibition": "1.58% [at 146 µM]"}, {"smiles": "Cc1cc(C(=O)N2CCC(F)CC2)c2c(C3CCCN3)noc2n1", "note": "(stereo not drawn)", "activity change, negative = inhibition": "-5.46% [at 146 µM]"}, {"smiles": "CC(C)c1nc2c(c(-c3ccc(Cl)cc3)n1)CCN(C(=O)c1ccc3c(c1)OCO3)CC2", "activity change, negative = inhibition": "-10.9%"}, {"smiles": "CCCN1CCCC2(Cc3ccccc3CN(C(=O)Cc3ccccc3)C2)C1", "note": "(stereo not drawn)", "activity change, negative = inhibition": "-27.1%"}, {"smiles": "O=C1NCCN1C1CCN(Cc2ccc(F)cc2)CC1", "activity change, negative = inhibition": "-7.78% [at 146 µM]"}, {"smiles": "COc1ccc(-c2cc(C(=O)NCC(C)C)c3c(C4CCCN4)noc3n2)cc1", "note": "(stereo not drawn)", "activity change, negative = inhibition": "-24.7%"}, {"smiles": "CC(C)C(=O)N1CCCC2(Cc3ccccc3CN2[S+](=O)([O-])c2ccccc2)C1", "note": "(stereo not drawn)", "activity change, negative = inhibition": "-13.4%"}, {"smiles": "O=C1NCc2ccccc2CC12CCN(Cc1ccc(Cl)cc1)CC2", "activity change, negative = inhibition": "-1.13% [at 146 µM]"}, {"smiles": "O=C(N1CCCCC1)N1CCCC1c1nnc2n1CCNC2", "note": "(stereo not drawn)", "activity change, negative = inhibition": "-11.3%"}, {"smiles": "Cc1noc(C)c1C(=O)N1Cc2ccccc2CC2(CCN(C)C2)C1", "note": "(stereo not drawn)", "activity change, negative = inhibition": "-17.4% [at 146 µM]"}]}]}
